Records with an inconclusive call do not appear. Active and inactive are the calls of the source. The call rests on the fitted dose curve; in most records, active means well fitted curve in the direction sought with a large enough effect; inconclusive means small, poorly fitted or top-dose-only effect, or another doubt; inactive means no such curve, though single readings can be large; an effect the other way counts as inactive or inconclusive.
Tests used:
[1] = system: Zika virus NS2B-NS3 protease (linked construct); assay: Primary screen NINDS Rhodamine qHTS for Zika virus inhibitors (AID 1347160); further: nearly all actives have a fitted effect of over 55% in size; on activity change, negative = inhibition: on the % scale 0 is the no-effect control and ±100 the full control effect
How it was run: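 In 10 mM Tris-HCl pH 8.0 containing 0.01% Tween 20, linked NS2B-NS3 protease (25 nM final) is exposed to test compounds for 15 min. Cleavage of 1.5 microM Rhodamine110 substrate is tracked by fluorescence over 15 min.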

[2] = biological target: Calcium and integrin-binding protein 1 (Homo sapiens) (UniProt Q99828); assay: Primary qHTS for Identification of Calcium Integrin Binding Protein 1 (CIB1) Competitor (AID 1508620);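 further: GST tagged CIB1 binding a fluorescein labelled alphaIIb integrin peptide tracer; top concentration of the series differs between compounds; on the % scale 0 is the no-effect control and ±100 the full control effect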
How it was run: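 CIB1-GST (1 uM final) and compound incubated 15 min at room temperature before adding FITC-alphaIIb peptide tracer (100 nM final). Competition for binding read by fluorescence polarization (ex 480, em 540) after another 15 min at room temperature.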

[3] = biological target: Glutathione peroxidase 1 (Homo sapiens) (UniProt P07203); assay: Primary qHTS Assay for Inhibitors of Recombinant Selenoprotein Glutathione Peroxidase 1 (GPX1) (AID 1845191); further: nearly all actives have a fitted effect of over 65% in size
How it was run: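 10 nM GPX1 + cpd, 30 min RT; start w/ 1 mM GSH, 0.5 mM cumene hydroperoxide, 0.5 mM NADPH, 100 nM GR, 0.01% BSA; buffer 50 mM Tris-HCl pH 7.5, 2 mM EDTA, 150 mM NaCl; Fl 340/450, 0 & 15 min.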

[4] = biological target: Phospholipid hydroperoxide glutathione peroxidase GPX4 (Homo sapiens) (UniProt P36969); assay: Primary qHTS Assay for Inhibitors of Recombinant Selenoprotein Glutathione Peroxidase 4 (GPX4) (AID 1845192); further: nearly all actives have a fitted effect of over 65% in size; on activity change, negative = inhibition: on the % scale 0 is the no-effect control and ±100 the full control effect
How it was run: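 NADPH consumption, followed by fluorescence at 340/450 nm between 0 and 15 min, reports GPX4 activity via coupled glutathione reductase (100 nM). Enzyme 200 nM was pre-exposed to compound 30 min; 0.5 mM cumene hydroperoxide and 1 mM GSH served as substrates.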

[5] = biological target: Luciferin 4-monooxygenase (Photinus pyralis) (UniProt P08659); assay: Primary firefly luciferase (FLuc) qHTS assay for identification of artifact compounds. (AID 1845220); details: outcome: dose series up to 54.1 µM unless noted; further: nearly all actives have a fitted effect of over 60% in size;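 on activity change, negative = inhibition: plate controls were DMSO vehicle for no effect and no enzyme for full effect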
How it was run: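 Cell-free, 1536-well qHTS. Buffer pH 7.6 with 0.01% Tween-20 and 0.05% BSA; 10 uM D-luciferin, 10 uM ATP; 10 nM P. pyralis luciferase; luminescence after 5 min.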

[6] = system: Nanoluciferase (engineered Oplophorus gracilirostris luciferase); assay: Primary Nanoluciferase (NLuc) qHTS assay for identification of artifact compounds. (AID 1845222);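 further: 0% = DMSO and -100% = no enzyme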
How it was run: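 Compounds are pinned into diluted (1:55) conditioned medium of NLuc-expressing S16 cells and held 15 min at room temperature protected from light. Nano-Glo substrate follows, and luminescence is read 5 min later.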

[7] = Primary redox qHTS assay for identification of artifact compounds. (AID 1845223);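 further: 0% = DMSO and 100% = reference compound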
How it was run: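 Amplex Red (25 uM) and HRP (250 mU/mL) in HBSS, with compounds for 15 min, then 250 uM DTT for 30 min, room temperature, dark. Fluorescence 525/598 nm read; normalized to DMSO and 10 uM DA3003; Hill fit.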

[8] = system: NIH3T3; assay: Cytotoxic Profiling of Annotated Libraries Using Quantitative High-Throughput Screening (AID 1296008); details: Five cell lines viability, CellTiter-Glo ATP luminescence, 48-72 h; max response: stronger effect = lower value; further: nearly all actives have a fitted effect of over 60% in size; further: potency means the concentration at half of the fitted maximal effect; on max response: on the % scale 0 is the no-effect control and ±100 the full control effect
How it was run: (§1)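 Cytotoxicity was measured as CellTiter-Glo ATP luminescence, read after 10 min at room temperature. Compound treatment of the cells lasted 48 or 72 hr at 37 degrees Celsius in a qHTS format.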

[9] = system: C33A; assay: Primary qHTS to identify gynecologic anti-cancer compounds using libraries of approved drugs and bioactive compounds (AID 1345084); details: Gynecologic cancer cell panel viability, ATPlite luminescence, 48 h; series mostly up to 57.5 µM; further: nearly all actives have a fitted effect of over 55% in size; further: potency means the concentration at half of the fitted maximal effect
How it was run: (§2)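 Five-point cytotoxicity, 48 h drug exposure at 37 C, 5% CO2, on cells seeded 16 h beforehand. ATP content read by ATPlite luminescence.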

[10] = system: CAOV3; assay: as above; details: Gynecologic cancer cell panel viability, ATPlite luminescence, 48 h; series mostly up to 57.5 µM
How it was run: as §2

[11] = system: CASKI; assay: as above; details: Gynecologic cancer cell panel viability, ATPlite luminescence, 48 h; series mostly up to 57.5 µM
How it was run: as §2

[12] = system: Es-2; assay: as above; details: Gynecologic cancer cell panel viability, ATPlite luminescence, 48 h; series mostly up to 57.5 µM
How it was run: as §2

[13] = system: Hek293T; assay: as above; details: Gynecologic cancer cell panel viability, ATPlite luminescence, 48 h, control line for the selectivity index; series mostly up to 57.5 µM
How it was run: as §2

[14] = system: JEG-3; assay: as above; details: Gynecologic cancer cell panel viability, ATPlite luminescence, 48 h; series mostly up to 57.5 µM
How it was run: as §2

[15] = system: OV90; assay: as above; details: Gynecologic cancer cell panel viability, ATPlite luminescence, 48 h; series mostly up to 57.5 µM
How it was run: as §2

[16] = system: PA-1; assay: as above; details: Gynecologic cancer cell panel viability, ATPlite luminescence, 48 h; series mostly up to 57.5 µM
How it was run: as §2

[17] = system: Tov-21-G; assay: as above; details: Gynecologic cancer cell panel viability, ATPlite luminescence, 48 h; series mostly up to 57.5 µM
How it was run: as §2

[18] = system: Tov112D; assay: as above; details: Gynecologic cancer cell panel viability, ATPlite luminescence, 48 h; series mostly up to 57.5 µM
How it was run: as §2

[19] = Primary fluorescence-based thiol-reactive (MSTI) qHTS assay for identification of artifact compounds. (AID 1845221);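 further: thiol-reactive compounds lower the probe fluorescence signal; nearly all actives have a fitted effect of over 65% in size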
How it was run: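 Thiol-reactive compounds detected by quenching of 4 uM MSTI fluorescence (525/598 nm) after 1 h room-temperature dark incubation in PBS pH 7.4, 2% DMSO. qHTS titration; percent inhibition Hill-fitted against Acetyl-MSTI/MSTI controls.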

[20] = system: HaCat; assay: Cytotoxic Profiling of Annotated Libraries Using Quantitative High-Throughput Screening (AID 1296008); details: Five cell lines viability, CellTiter-Glo ATP luminescence, 48-72 h; max response: stronger effect = lower value; further: nearly all actives have a fitted effect of over 60% in size; further: potency means the concentration at half of the fitted maximal effect
How it was run: as §1

Sequence of Glutathione peroxidase 1 (Homo sapiens) (P07203 whole entry, looked up): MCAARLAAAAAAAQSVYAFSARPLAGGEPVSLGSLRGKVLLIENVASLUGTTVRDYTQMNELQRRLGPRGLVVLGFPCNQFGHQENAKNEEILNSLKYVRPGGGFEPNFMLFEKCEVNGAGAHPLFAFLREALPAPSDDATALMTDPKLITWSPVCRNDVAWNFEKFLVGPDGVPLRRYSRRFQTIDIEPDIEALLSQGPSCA
Sequence of Phospholipid hydroperoxide glutathione peroxidase GPX4 (Homo sapiens) (P36969 whole entry, looked up): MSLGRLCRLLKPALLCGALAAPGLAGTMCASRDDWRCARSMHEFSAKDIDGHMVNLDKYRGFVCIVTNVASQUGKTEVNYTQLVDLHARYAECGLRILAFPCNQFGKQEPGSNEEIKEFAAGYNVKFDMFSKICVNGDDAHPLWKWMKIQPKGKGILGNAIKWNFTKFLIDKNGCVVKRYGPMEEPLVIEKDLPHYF
Sequence of Calcium and integrin-binding protein 1 (Homo sapiens) (Q99828 whole entry, looked up): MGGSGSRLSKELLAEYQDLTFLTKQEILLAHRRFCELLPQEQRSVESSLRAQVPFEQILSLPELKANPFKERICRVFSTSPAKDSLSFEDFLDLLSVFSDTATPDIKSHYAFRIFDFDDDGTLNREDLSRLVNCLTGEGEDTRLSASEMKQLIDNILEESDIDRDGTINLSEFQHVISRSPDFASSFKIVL

CCC1CC2CN3CCc4c([nH]c5ccccc45)C(C(=O)OC)(C2)C13 (stereo not drawn)
inactive: Potency [1] | Potency [2] | Potency [3] | Potency [4] | outcome [5] | Potency [6] | Potency [7] | max response [8] -4.92% | Potency [9] | Potency [10] | Potency [11] | Potency [12] | Potency [13] | Potency [14] | Potency [15] | Potency [16] | Potency [17] | Potency [18]

NC(=O)[C@@H](CC1CC1)[C@@H](CCC(F)(F)F)C(=O)N[C@H]1N=C(c2ccccc2)c2cccc(F)c2NC1=O
inactive: Potency [1] | Potency [2] | Potency [3] | outcome [5] | Potency [19] | Potency [6] | Potency [7] | max response [20] -25% | max response [8] -16.9% | Potency [9] | Potency [10] | Potency [11] | Potency [12] | Potency [13] | Potency [14] | Potency [15] | Potency [16] | Potency [17] | Potency [18]

CC12Cc3cn[nH]c3C=C1CCC1C2CCC2(C)C1CCC2(C)O (stereo not drawn)
inactive: Potency [1] | Potency [2] | Potency [3] | Potency [4] | outcome [5] | Potency [19] | Potency [6] | max response [20] -0.609% | max response [8] -0.979% | Potency [9] | Potency [10] | Potency [11] | Potency [12] | Potency [13] | Potency [14] | Potency [15] | Potency [16] | Potency [17] | Potency [18]

C[C@]12CC[C@H](O)CC1=CC[C@@H]1C2CC[C@]2(C)[C@@H](C3=CC(=O)OC3)CC[C@]12O (stereo partly drawn)
active: Potency [12] 11200 nM | Potency [17] 10000 nM | Potency [18] 7080 nM
inactive: Potency [1] | Potency [2] | Potency [3] | Potency [4] | outcome [5] | Potency [19] | Potency [6] | Potency [7] | max response [8] -1.39% | Potency [11]

O=C1CN=C(c2ccccc2Cl)c2cc(Br)ccc2N1
inactive: Potency [1] | Potency [3] | outcome [5] | Potency [19] | Potency [6] | Potency [7] | max response [20] -40.1% | outcome [8] | Potency [9] | Potency [10] | Potency [11] | Potency [12] | Potency [13] | Potency [14] | Potency [15] | Potency [16] | Potency [17] | Potency [18]

C[C@@H](CN1CCC2(CC1)C(=O)NCN2c1cccc(F)c1)NC(=O)c1ccc(Br)cc1
inactive: Potency [1] | Potency [2] | Potency [3] | Potency [4] | outcome [5] | Potency [19] | Potency [9] | Potency [10] | Potency [12] | Potency [14] | Potency [15] | Potency [16] | Potency [17]

CO[C@@H]1[C@@H](O)[C@@H](O[C@H]2CC[C@]3(C=O)C4CC[C@]5(C)[C@@H](C6=CC(=O)OC6)CC[C@]5(O)[C@@H]4CC[C@H]3C2)O[C@@H](C)[C@H]1O[C@@H]1O[C@H](CO[C@@H]2O[C@H](CO)[C@@H](O)[C@H](O)[C@H]2O)[C@@H](O)[C@H](O)[C@H]1O (stereo partly drawn)
active: Potency [9] 3550 nM | Potency [12] 2000 nM | Potency [17] 3550 nM | Potency [18] 2510 nM
inactive: Potency [1] | Potency [2] | Potency [3] | Potency [4] | activity change, negative = inhibition [5] -6.08% [at 11.6 µM] | activity change, negative = thiol reactive [19] 52.3% [at 11.5 µM] | activity, negative = inhibition [6] 1.53% [at 11.6 µM] | redox activity (% of DA3003) [7] 5.87% [at 11.5 µM] | max response [20] -22.5% | outcome [8] | activity change, negative = cytotoxicity [10] -17.5% [at 11.6 µM] | activity change, negative = cytotoxicity [11] 13.6% [at 11.6 µM] | activity change, negative = cytotoxicity [14] -2.75% [at 11.6 µM] | activity change, negative = cytotoxicity [15] 8.02% [at 11.6 µM]

COc1cc2c(cc1O)C1(C)CCC(O)C(C)(C)C1CC2=O (stereo not drawn)
inactive: Potency [1] | Potency [2] | Potency [3] | outcome [5] | Potency [6] | Potency [7] | outcome [20] | outcome [8] | Potency [9] | Potency [10] | Potency [11] | Potency [12] | Potency [13] | Potency [14] | Potency [15] | Potency [16] | Potency [17] | Potency [18]

CC[C@@H](C)[C@H]1C(=O)O[C@H](C(C)C)C(=O)N(C)[C@@H](C(C)C)C(=O)O[C@H](C(C)C)C(=O)N(C)[C@@H](C(C)C)C(=O)O[C@H](C(C)C)C(=O)N1C
inactive: Potency [1] | Potency [2] | Potency [3] | Potency [4] | outcome [5] | Potency [19] | Potency [6] | Potency [7] | Potency [11] | Potency [14]

CCCCOC(=O)c1ccnc2cc(C(OCCN3CCCCC3)c3ccccc3Cl)sc12 (stereo not drawn)
inactive: Potency [1] | Potency [3] | Potency [4] | outcome [5] | Potency [6] | Potency [7] | outcome [20] | max response [8] -3.89% | Potency [9] | Potency [10] | Potency [11] | Potency [12] | Potency [13] | Potency [14] | Potency [15] | Potency [16] | Potency [17] | Potency [18]

C[C@]12CC[C@H](O[C@@H]3O[C@H](CO)[C@@H](O)[C@H](O)[C@H]3O)CC1=CC[C@@H]1C2CC[C@]2(C)[C@@H](C3=CC(=O)OC3)CC[C@]12O (stereo partly drawn)
inactive: Potency [1] | Potency [2] | Potency [3] | Potency [4] | Potency [19] | Potency [6] | Potency [7] | max response [8] 0.891% | Potency [14] | Potency [15]
active: Potency [12] 10000 nM | Potency [17] 6310 nM | Potency [18] 3160 nM

C[C@@H]1O[C@@H](O[C@H]2CC[C@@]3(C)C(CC[C@@H]4C3CC[C@]3(C)[C@@H](C5=CC(=O)OC5)CC[C@]43O)C2)[C@H](O[C@@H]2O[C@H](CO)[C@@H](O)[C@H](O)[C@H]2O)[C@H](O)[C@H]1O (stereo partly drawn)
inactive: Potency [1] | Potency [2] | Potency [3] | Potency [4] | outcome [5] | Potency [19] | max response [8] -13.4%
active: Potency [20] 2170 nM | Potency [9] 562 nM | Potency [10] 1000 nM | Potency [12] 891 nM | Potency [13] 891 nM | Potency [14] 2820 nM | Potency [16] 1000 nM | Potency [17] 708 nM | Potency [18] 224 nM
